Compounds with a hit are over-represented: about 12% of the library has one in this group of screens.
LASV entry inh = inhibitors of Lassa virus binding or cell entry. Lassa virus pseudotype entry inhibition, cell reporter. Potency, µM (series often up to 37.9 µM), for inactives: at the top dose activity change, negative = inhibition, most hits filed as inhibitors. 300,000 tested, 1.2% active. AID 540256; calls by dose curve; tested in HEK293 cells; further: potency means the concentration at half of the fitted maximal effect; on the % scale 0 is the no-effect control and ±100 the full control effect; nearly all actives have a fitted effect of over 50% in size
Shiga toxin inh = inhibitors of Shiga toxin in Vero cells | Vero cells, Shiga toxin protein synthesis inhibition reporter | inhibition, % at 38.7 µM | 290,000 tested, 9.2% active | AID 2315; in the data active means inhibition mostly above about 28%, no sharp cut-off; inactive means mostly below about 43%; further: 0% is about no effect
CHX counter = affects cycloheximide protein synthesis inhibition readout, counter-screen. cell reporter, cycloheximide protein synthesis inhibition counterscreen. 300,000 tested, 12% active. max response, %; in the data active means max response mostly above about 13%, no sharp cut-off; inactive means mostly below about 14%; further: read at 38.3 µM for the half of the compounds with a filed dose; 0% is about no effect
MARV entry inh = inhibitors of Marburg virus binding or cell entry. 300,000 tested, 1.8% active. AID 540276. Potency, µM (series often up to 37.8 µM), for inactives: at the top dose activity change, negative = inhibition, most hits filed as inhibitors. Marburg virus pseudotyped entry inhibition, cell reporter; calls by dose curve; tested in HEK293 cells; further: potency means the concentration at half of the fitted maximal effect; on the % scale 0 is the no-effect control and ±100 the full control effect
An asterisk follows results filed as active; ? = inconclusive; nt = no result shown; + = active, no number; [ ] = remark or other dose.

SMILES	LASV entry inh	Shiga toxin inh	CHX counter	MARV entry inh
Cc1ccc(/C=C/C(=O)c2ccc(O)cc2)cc1	8.91µM*	49.3*	28.4*	?
Fc1ccc(-c2nnc(-c3ccc(Cl)cc3)o2)cc1	-9.2%	46.5*	17.9*	?
C=CCn1c(=O)c(C(=O)Nc2ccccc2S(N)(=O)=O)c(O)c2ccccc21	?	72.5*	30.6*	8.3%
Cc1cc(NC(=O)c2cccnc2)ccc1Br	nt	44.5*	31.1*	nt
Cc1[nH]c2ccccc2c1/C=N/NC(=O)c1cccc(Br)c1	-18.9%[46.1 µM]	40.0	26.4*	2.9%[46.1 µM]
O=C(O)COc1ccc(/C=C/C(=O)c2ccc(C3CCCCC3)cc2)cc1	2.7%[46.1 µM]	48.9	25.8*	13.8%[46.1 µM]
COc1ccc(-c2cccc(C(=O)Nc3cccc(C(=O)O)c3)c2)cc1	-1.5%	106.4*	103.4*	?
CCn1c(SCC(=O)c2ccc(O)c(O)c2)nnc1-c1ccc(C)cc1	-16.7%	-6.3	0.5	?
COc1ccc(/C=C2/SC(=O)NC2=O)cc1	nt	52*	39*	nt
COc1ccc2c(Sc3ccc(Cl)cc3)c(C(=O)NCCCN3CCCCC3)[nH]c2c1	-19.4%[46.1 µM]	nt	nt	?
CC(NC(=O)C1=Cc2ccccc2OC1)c1ccccc1 (centres undefined)	-28.0%[46.1 µM]	nt	nt	nt
O=C1/C(=C/c2ccc([N+](=O)[O-])cc2)Oc2cc(O)ccc21	?	67.0*	40.0*	?
O=C(Cc1cccs1)N/N=C/C=C/c1ccco1	?	+	25.9*	17.5%
O=C(c1cccnc1)n1nc(NCc2ccccc2)nc1NCc1ccccc1	0.4%[46.1 µM]	14.9	-2.0	-14.3%[46.1 µM]
O=C(CSc1ncc2c(n1)-c1ccccc1N(Cc1ccc(Cl)cc1)S2(=O)=O)c1ccccc1	15.2%[46.1 µM]	nt	nt	nt
CCOC(=O)C1=C(COC(=O)[C@@H](NC(=O)c2cccc(C)c2)C(C)C)NC(=O)NC1C (some centres undefined)	-7.6%	nt	nt	-20.0%
CCCCOc1ccc(C(=O)N2CCCCCC2)cc1	-1.0%	+	27.5*	?
NC(=O)c1ccc(NC(=O)CN2CCN(c3ccccc3)CC2)cc1	nt	nt	-2.6	nt
Cc1[nH]c2ccccc2c1/C=N/NC(=O)c1ccccc1	nt	51.2*	41.8*	nt
Cc1ccc(-n2c(C)cc(C(=O)COC(=O)c3ccc[nH]c3=O)c2C)cc1C	?	67*	27*	?
Cc1ccc(C(=O)Nc2ccccc2C(=O)N2CCN(c3ccccc3)CC2)cc1	-17.4%[46.1 µM]	-6.5	-2.8	-24.3%[46.1 µM]
CCc1nc2ccccc2n1Cc1ccc(OC)c(OC)c1	-0.4%	2.1	-6.6	-23.0%
COc1ccc(-c2sc(Nc3ccc(F)c(F)c3F)nc2CCC(=O)NN)cc1	?	100.3*	42.2*	?
O=C(Nc1cccc2ccccc12)c1cccc(F)c1	-25.5%[46.1 µM]	28.3	6.9	8.5%[46.1 µM]
O=C(Nc1ccc2c(c1)OCO2)c1ccc(Cl)s1	-14.3%	81.2*	77.6*	?
SMILES	LASV entry inh	Shiga toxin inh	CHX counter	MARV entry inh
C(=C\CSc1nnnn1-c1ccccc1)/CSc1nnnn1-c1ccccc1	-7.1%	-6.7	-6.7	7.8%
Cc1c(C(=O)N2CCOCC2)sc2nc(-c3ccccc3)cn12	?	42.6*	21.1*	?
Cc1nn(C)c(NC(=O)c2ccc(Cl)cc2Cl)c1Br	nt	-6.7	-1.2	nt
CCCC(=O)NC(C)c1nc2ccccc2n1Cc1ccccc1 (centres undefined)	7.1%[46.1 µM]	nt	nt	?
COc1ccc(-n2cc(C(=O)NCCc3cc(OC)ccc3OC)c3ccccc3c2=O)cc1	-5.7%[46.1 µM]	nt	nt	nt
N/C(=N\OC(=O)COc1ccc(Cl)cc1)c1cccnc1	2.9%	62.2*	15.2*	?
COc1ccc(-c2nc3c(c4c2C[C@H](c2ccccc2)OC4)CN(C(=O)c2cc(I)ccc2F)CC3)c(C)c1	nt	nt	nt	-0.2%[14.2 µM]
Cc1cccc(CCNC(=O)C2CCCN(S(=O)(=O)c3ccc4c(c3)oc(=O)n4C)C2)c1 (centres undefined)	-18.0%[46.1 µM]	nt	nt	6.9%[46.1 µM]
COc1ccc(NC(=O)c2ccc(Br)o2)c([N+](=O)[O-])c1	-8.8%	40.9	18.5*	-0.8%
Cc1ccc(NC(=O)c2cc(S(=O)(=O)N3CCOCC3)cn2C)cc1Cl	nt	-3.3	0.8	nt
Cc1cccc(Nc2nnc(SCC3CCCCO3)s2)c1 (centres undefined)	?	49.4*	36.2*	?
Cc1cc(C(=O)COc2ccc(C#N)cc2)c(C)n1C1CC1	2.9%	nt	nt	3.4%[46.1 µM]
Cc1ccc2ccc(S(=O)(=O)NCc3ccccn3)cc2c1	11.6%[46.1 µM]	38.8*	19.5	14.4%[46.1 µM]
CCc1ccc(NC(=O)Cn2cnc3sc(C)c(S(=O)(=O)N4CCN(c5ccccc5OC)CC4)c3c2=O)cc1	14.1%[46.1 µM]	nt	nt	?
COc1ccc(NC(=S)NC(=O)c2ccc3c(c2)OCCO3)cc1	-8.5%	nt	nt	?
COC(=O)c1c(C)[nH]c(C=O)c1-c1ccccc1	-28.8%	61.7*	30.5*	11.5%[46.1 µM]
NC(=O)c1cc(S(=O)(=O)NCCc2ccc(S(N)(=O)=O)cc2)cs1	nt	-1.3	-2.4	nt
COC(=O)Cc1ccc(NC(=S)Nc2cccc(C)n2)cc1	?	39.5	15.8*	?
Oc1ccc(Nc2ncnc3scc(-c4ccccc4)c23)cc1	?	-10.2	-2.2	?
c1ccc(-n2nnnc2Cc2nnnn2-c2ccccc2)cc1	20.2%[46.1 µM]	-5.7	-2.1	10.5%[46.1 µM]
COC(CNC(=S)Nc1ccc([N+](=O)[O-])cc1)OC	-0.3%	+	14.1*	9.2%
CCC(O)(CC)C(=O)N=Nc1c(O)[nH]c2ccccc12	?	-17.2	3.3	17.8%
O=C(Nc1cccc2cccnc12)c1cccc2ccccc12	-23.8%[46.1 µM]	-1.4	-1.3	?
O=S1(=O)N=C(Nc2nc3c(s2)CCCC3)c2ccccc21	7.08µM*	56.6*	28.3*	?
Cc1ccc2nc(NC(=S)NC(=O)c3cccs3)sc2c1	?	102.0*	47.5*	25.7%
SMILES	LASV entry inh	Shiga toxin inh	CHX counter	MARV entry inh
COc1ccc(-c2nnc(SCC(=O)NCc3ccco3)o2)cc1	5.4%	92.0*	22.2*	23.0%
C/C(=C\C=C\c1ccccc1)C(=O)c1c(C)cc(C)[nH]c1=O	-22.5%	14.5	5.3	-11.0%
Cc1ccn(CCC(=O)Nc2ccc(-c3ccno3)cc2)n1	nt	13.7	21.1	nt
COc1nc(Nc2ccc(C(C)=O)cc2)nc(OC)n1	1.9%	52.8*	18.0*	7.9%
CC(=O)c1ccc(NC(=S)N(C)C2CCN(C)CC2)cc1	2.0%	-2.5	-1.2	-4.0%
CCc1ccc(CN(Cc2cn[nH]c2-c2ccc(OC)cc2)C(=O)Nc2ccc(Br)cc2)cc1	4.4%[46.1 µM]	nt	nt	-0.1%[46.1 µM]
CSc1ccc(-c2nnn(Cc3ccccn3)n2)cc1	-20.8%	79.0*	19.1*	?
CCCCNC(=S)Nc1ccc(SC(F)F)cc1	?	148.6*	60.5*	?
Cc1cc(NC(=S)NC(=O)CC(C)C)ccc1Br	?	114.6*	32.3*	11.1%
Cc1cnc(C(=O)OCC(=O)c2c[nH]c3ccccc23)cn1	2.3%	nt	nt	-6.9%
CC(C)c1ccc(S(=O)(=O)N2CCN(C(=O)Cc3ccsc3)CC2)cc1	-5.5%	nt	nt	-2.9%
COc1ccc(/C=C/C(=O)c2ccc(O)cc2)cc1COc1ccc(F)cc1	?	26.3	-0.2	-4.4%
O=C(c1cc2ccccc2oc1=O)N(Cc1ccccc1)C1CCS(=O)(=O)C1 (centres undefined)	2.6%	+	40.2*	?
Cc1ccccc1OCC(=O)Nc1ccccc1-c1ccccc1NC(=O)COc1ccccc1C	?	-4.0	-5.0	?

Screening results from PubChem.
